# MBNL1 CUG block = inhibitors of human MBNL1 binding to CUG repeat RNA | Q9NR56 | TR-FRET MBNL1-His/biotin-(CUG)12 binding, 665/545 ratio | Potency, µM (titrated, usually from 57.5 µM), without a hit: at the top dose activity change, negative = inhibition, usual class: inhibitors | hit rate 0.036% among 280,000 | AID 2675; active = well fitted inhibition curve with a large enough effect in the signal ratio, with a control signal flat, not every such curve was filed as active; inconclusive = small, poorly fitted or top-dose-only effect, or effect the other way, or a change in a side signal; inactive = no such curve, though single readings can be large or run the other way; the % refers to the signal ratio; note: potency is the fitted concentration of half-maximal effect; % is set by controls: 0 for no effect and ±100 for the full control effect
#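 Inhibition of protein-RNA binding appears as loss of TR-FRET between terbium anti-His antibody on MBNL1-His and streptavidin-XL665 on biotin-(CUG)12. Activity is normalized to buffer-only and uninhibited-complex controls.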
# a7 integrin act = activators of alpha7 integrin expression for muscular dystrophy. alpha7betagal myoblasts, beta-gal FDG fluorescence, 48 h. Potency, µM (highest dose often 38.3 µM), inactives show at the top dose activation, actives largely listed as activators. hit rate 0.064% among 350,000. AID 624291;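 note: potency is the fitted concentration of half-maximal effect; 100% = response of the positive control SU9516; nearly all actives have a fitted effect of over 60% in size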
#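 Alpha7betagal+/- myoblasts (passage 13) were plated 16-24 hr, then exposed to compounds (1:260 dilution of DMSO stock) for 48 hours at 37C. After MPER lysis, β-galactosidase reporter activity was read as FDG fluorescence (ex 480/em 540) after 30 minutes.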
# DRD3 antagonist = blocks the human D3 dopamine receptor | P35462 | D3R cells, DiscoveRx beta-arrestin luminescence, antagonist mode; stronger effect = lower value | max response, negative = inhibition, % | hit rate 2.5% among 360,000; in the data active = max response below about -50%; inconclusive = no clear call, values can overlap the other calls; note: % is set by controls: 0 for no effect and ±100 for the full control effect
# Target sequence (P35462 whole entry, looked up): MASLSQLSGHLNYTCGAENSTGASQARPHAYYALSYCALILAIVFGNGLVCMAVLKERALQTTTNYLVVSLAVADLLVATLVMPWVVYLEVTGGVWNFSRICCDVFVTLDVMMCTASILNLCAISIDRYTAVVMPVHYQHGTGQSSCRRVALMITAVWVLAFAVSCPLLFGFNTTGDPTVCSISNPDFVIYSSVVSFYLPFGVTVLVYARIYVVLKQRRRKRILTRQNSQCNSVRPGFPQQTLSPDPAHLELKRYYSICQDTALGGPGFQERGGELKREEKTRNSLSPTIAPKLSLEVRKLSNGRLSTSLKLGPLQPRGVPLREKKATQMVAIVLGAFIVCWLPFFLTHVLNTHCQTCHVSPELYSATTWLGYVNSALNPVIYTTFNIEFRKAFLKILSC
#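 Cells expressing the human receptor were seeded at 1500 cells/well, incubated overnight at 37 degrees C in 5% CO2, then exposed to library compounds with dopamine controls for 90 minutes at 37 degrees C before luminescent detection.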
# PTHR1 agonist = agonists of human PTHR1 parathyroid hormone receptor | Q03431 | HEK293 GP2 PTHR1 cells, GloSensor cAMP luminescence, 1 h | Potency, µM (highest dose often 115 µM), for the others: top-dose activation, hits mostly activators | hit rate 0.075% among 410,000 | AID 743266; note: potency is the fitted concentration of half-maximal effect; nearly all actives have a fitted effect of over 55% in size
#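 HEK-293-derived GP2 cells expressing PTHR1 and a GloSensor cAMP reporter, 3,000/well, plated overnight, given luciferin plus IBMX (each 0.5 mM as added) for 1 h at 37 °C, then compound for 1 h at 37 °C. Luminescence was read after 15 min at room temperature.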
# DRD3 agonist = activates the human D3 dopamine receptor; P35462; D3R DiscoveRx beta-arrestin cells, luminescence, 90 min; max activation, %; hit rate 0.58% among 410,000; in the data active = max activation above about 30%; note: 0% is about no effect
#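 Agonist mode: compounds and dopamine controls were applied to plated cells for 90 min at 37 degrees C after an overnight attachment at 1500 cells/well. Luminescent read-out followed 30 - 60 minutes at room temperature with DiscoveRx detection reagent.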
# CBFb RUNX1 block = CBF-beta/RUNX1 interaction disruption; AID 1477; AlphaScreen CBFb-His/RUNX1-biotin binding, biochemical; Potency, µM (top dose mostly 59.8 µM), for inactives: at the highest dose activity, negative = inhibition, actives largely listed as inhibitors; 230,000 tested, under 10 active; note: % of control where 0% means no effect
#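 Proteins preincubated together for 20 min at RT before compound addition; 15 min later, nickel and streptavidin beads were added and left 90 min prior to AlphaScreen measurement.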
# * marks the source's active call; other numbers are inactive results; i = inactive; ? = inconclusive; . = no result shown; [ ] = another dose, or the depositor's remark. In the library only some 2.8% were active in any assay of this set; here they are far more common. Unless noted, calls come from the whole dose curve; as a rule, active = well fitted curve in the direction sought with a large enough effect; inconclusive = small, poorly fitted or top-dose-only effect, or another doubt; inactive = no such curve, though single readings can be large; an effect the other way counts as inactive or inconclusive.
SMILES,MBNL1 CUG block,a7 integrin act,DRD3 antagonist,PTHR1 agonist,DRD3 agonist,CBFb RUNX1 block
CC1=NN(c2nc(-c3ccc(C)cc3)cs2)C(=O)C1N=Nc1cccc(O)c1 (stereo not drawn),20.3%,?,3.7,-11.6%,-8.7,?
Cc1cc2oc(=O)cc(CN3CCC(C)CC3)c2cc1C,6.6%,?,-71.5*,-0.3%,-12.2,.
CCCn1nc(NS(C)(=O)=O)c2cc3cccc(C)c3nc21,0.8%,-4.7%,-53.3*,i,0.0,5.5%
Cc1oc2c(C)c3oc(=O)c(CCC(=O)N4C[C@H]5C[C@@H](C4)c4cccc(=O)n4C5)c(C)c3cc2c1C,-3.5%,9.8%,7.7,-64.1%,-4.1,.
CCSC[C@H](NC(=O)[C@H](C)N)C(=O)N[C@@H](CC(=O)O)C(=O)N[C@H](C(=O)N[C@@H](C)C(=O)N[C@H](C(=O)N[C@@H](CSCC)C(=O)N[C@H](C(=O)N[C@H](C(=O)N[C@@H](Cc1cnc[nH]1)C(=O)N[C@@H](CCCNC(=N)N)C(=O)N[C@@H](CC(C)C)C(=O)N[C@@H](C)C(=O)NCC(=O)N[C@@H](CC(C)C)C(=O)N[C@@H](CC(C)C)C(=O)N[C@@H](CO)C(=O)N[C@@H](CCCNC(=N)N)C(=O)N[C@@H](CO)C(=O)NCC(=O)NCC(=O)N[C@H](C(=O)N[C@H](C(=O)N[C@@H](CCCCN)C(=O)N[C@@H](CC(N)=O)C(=O)N[C@@H](CC(N)=O)C(=O)N[C@@H](Cc1ccccc1)C(=O)N[C@H](C(=O)N1CCC[C@H]1C(=O)N[C@H](C(=O)N[C@@H](CC(N)=O)C(=O)N[C@H](C(=O)NCC(=O)N[C@@H](CO)C(=O)N[C@@H](CCCCN)C(=O)N[C@@H](C)C(=O)N[C@@H](Cc1ccccc1)C(N)=O)C(C)C)[C@@H](C)O)C(C)C)C(C)C)C(C)C)[C@@H](C)O)C(C)C)[C@@H](C)O)[C@@H](C)O,.,.,.,.,.,7.3%
O=C(Cc1ccc(Br)cc1)NC1CCN(Cc2ccccc2)CC1,-4.6%,-45.3%,-4.2,-27.2%,-12.8,.
COc1ccc(NC(=O)CN(C)CC(=O)N(C)C2(C#N)CCC(C)CC2)cc1 (stereo not drawn),.,-9.8%,-50.4*,13.4%,-0.4,.
CC(Sc1nnc2ccccn12)C(=O)Nc1ncc(Cl)cc1Cl (stereo not drawn),3.3%,19.0%,-50.2*,i,-5.1,2.5%
CCOC(=O)C1CCCN(Cc2ccccc2C)C1 (stereo not drawn),-6.0%,-22.3%[7.66 µM],-63.6*,-9.7%[57.5 µM],-29.9,2.9%
CC(C)NC(=O)/C(=C\c1cccc([N+](=O)[O-])c1)NC(=O)c1ccccc1,?,-2.7%,-107.1*,i,-4.2,-2.3%
CC(C)C[C@H]1CNC(=S)N1CC1CCCN1C[C@H](Cc1ccc(O)cc1)N1C[C@H](Cc2ccccc2)N(CC2CCCCC2)C1=S (stereo partly drawn),.,-7.7%,-81.2*,14.2%,-43.7,.
CC[C@@]12C(=O)N(c3ccc(C)cc3)C(=O)N1[C@H](c1cccc(C)c1)[C@@H]1C(=O)N(Cc3ccccc3)C(=O)[C@@H]12,.,7.3%,0.4,-5.0%,30.2*,.
O=C(c1ccc2c(c1)CCC2)N1CCN(Cc2ccccc2)CC1,.,2.4%,-61.1*,-13.8%,-7.1,.
COCCNc1nc(CSc2ccccc2)nc2sc(C)c(C)c12,3.9%,-1.1%,-14.2,-7.7%,-3.4,?
O=C1C=CC2=C3c4cc(O)c(O)cc4CC3(O)COC2=C1O (stereo not drawn),.,10.0%,-14.7,-41.8%,29.2,?
CC(C)Cc1nnc(NC(=O)C2CCCN(C(=O)c3ccc(Cl)cc3)C2)s1 (stereo not drawn),.,-0.9%,8.7,-24.2%,0.6,.
O=S(=O)(c1cccc(F)c1)N1CCN(Cc2cc3c(cc2Br)OCCO3)CC1,.,-15.2%,-6.7,-20.3%,-9.5,.
O=C(Nc1ccc(C2=CN(Cc3ccccc3)CCC2=O)cc1)OCc1ccccc1,.,3.8%,31.1,-24.3%,51.7*,.
CSc1nnc(-c2ccccc2)n1C,-6.8%,37.5%,-14.2,i,-7.0,4.3%
Cn1cccc1C(=O)NCc1ccc(S(N)(=O)=O)cc1,-7.5%,0.0%,11.3,i,3.4,.
O=C(CS(=O)c1ccc(F)cc1)N1CCOCC1 (stereo not drawn),3.2%,0.0%,22.7,i,2.1,.
COc1ccc(N2CCCC2)c(NC(=O)c2ccc([N+](=O)[O-])o2)c1,?,7.94µM*,9.9,-13.6%,-0.7,.
O=C1C(Nc2cccc(O)c2)=C(N2CCCCC2)C(=O)c2ccccc21,?,-46.4%,?,-11.5%,-14.0,0.0%
Cc1cccc(N2CCN(CCNC(=O)c3cc4c(s3)CS(=O)(=O)C4)CC2)c1C,7.7%,-18.5%,5.6,-12.6%,86.1*,-5.1%
O=c1c(-c2nc3ccccc3s2)cccn1Cc1ccc(Cl)cc1,1.7%,-12.7%,17.3,-39.1%,56.3*,?
C=C[C@]1(C)C=C2C(=O)[C@@]3(O)OC(=O)[C@@]4(CCCC(C)(C)[C@H]34)[C@@]2(O)CC1,.,.,-58.1*,-62.8%,-8.9,.

# From PubChem BioAssay
